Bioassay records: PubChem, National Center for Advancing Translational Sciences (NCATS)
FLuc counter – qHTS profiling assay for firefly luciferase inhibitor/activator using purifed enzyme and Km concentrations of substrates (counterscreen for miR-21 project). purified FLuc, Km substrates, luminescence inhibition. Luciferin 4-monooxygenase (Photinus pyralis), P08659. AID 588342, 2011. Potency, µM (titrated, usually from 57.5 µM), most hits filed as inhibitors. 360,000 compounds, 6.9% hits; further: nearly all actives have a fitted effect of over 55% in size
Target sequence (P08659 whole entry, looked up): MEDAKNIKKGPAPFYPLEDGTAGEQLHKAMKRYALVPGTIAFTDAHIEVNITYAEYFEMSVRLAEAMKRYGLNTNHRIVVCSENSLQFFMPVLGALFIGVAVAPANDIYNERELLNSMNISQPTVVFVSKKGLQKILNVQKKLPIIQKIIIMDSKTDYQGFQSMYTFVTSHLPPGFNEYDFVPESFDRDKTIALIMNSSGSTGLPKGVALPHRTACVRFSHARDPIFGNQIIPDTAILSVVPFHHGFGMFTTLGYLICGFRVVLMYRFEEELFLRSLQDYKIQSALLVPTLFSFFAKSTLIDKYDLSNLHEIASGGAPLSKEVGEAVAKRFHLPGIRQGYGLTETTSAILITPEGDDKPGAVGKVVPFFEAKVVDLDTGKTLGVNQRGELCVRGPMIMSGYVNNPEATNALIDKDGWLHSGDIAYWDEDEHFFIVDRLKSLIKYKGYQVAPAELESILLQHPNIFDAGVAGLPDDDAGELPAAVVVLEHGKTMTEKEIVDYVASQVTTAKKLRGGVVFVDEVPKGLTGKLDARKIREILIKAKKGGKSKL
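Biochemical qHTS of compounds, final roughly 60 µM downward over six points, against 10 nM purified firefly luciferase using Km concentrations of substrates (10 uM D-luciferin, 10 uM ATP) in Tris acetate pH 7.5 buffer; luminescence output.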
ELG1 genotox – qHTS screen for small molecules that induce genotoxicity in human embryonic kidney (HEK293T) cells expressing luciferase-tagged ELG1; HEK293T ELG1-luciferase reporter, luminescence, 16 h; Potency, µM (top dose mostly 46 µM), most hits filed as activators; 330,000 compounds, 1.3% hits; AID 504466, 2011; further: nearly all actives have a fitted effect of over 60% in size
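Genotoxicity was scored as increased ELG1-luciferase reporter signal, measured by ONE-Glo luminescence (30 min, room temperature). Compound or vehicle exposure of the HEK293T reporter cells lasted 16 hr at 37°C.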
ELG1 repair inh – qHTS screen for small molecules that inhibit ELG1-dependent DNA repair in human embryonic kidney (HEK293T) cells expressing luciferase-tagged ELG1. 330,000 compounds, 2.3% hits. Potency, µM (highest dose often 46.1 µM), hits mostly inhibitors. HEK293T ELG1-luciferase reporter, luminescence, 16 h; DNA damage induced by 5-fluorouridine; further: nearly all actives have a fitted effect of over 55% in size
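In this reporter screen, reduction of luminescence relative to DMSO vehicle indicated activity. Compounds and 5-fluorouridine were added together to 2,000 cells per well, incubated for 16 hr at 37 °C, then developed with ONE-Glo.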
NPC1 prom act – qHTS Assay for NPC1 Promoter Activators; Huh7 NPC1 promoter luciferase reporter, 24 h; Potency, µM (highest dose often 9.22 µM), hits mostly activators; 320,000 compounds, 2.4% hits; AID 485313, 2010; further: nearly all actives have a fitted effect of over 60% in size
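Luminescence from an NPC1 promoter-driven luciferase reporter in stably transfected Huh7 cells was measured after 24 h compound treatment at 37 °C, followed by 10 min ambient incubation with luciferase detection reagent.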
SMN2 splice enh – qHTS Assay for Enhancers of SMN2 Splice Variant Expression. HEK293 SMN2-luciferase splicing reporter, luminescence, 30-36 h. Potency, µM (doses to about 46.1 µM), usual class: activators. 210,000 compounds, 2.8% hits; further: nearly all actives have a fitted effect of over 55% in size
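qHTS luciferase splicing reporter: luminescence rises when SMN2 exon 7 is included in transfected HEK293 cells. Compound exposure lasted 30-36 h at 37C, with 4.5 mM final sodium butyrate as control, followed by a ONE-Glo read.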
Rab9 promoter act – qHTS Assay for Rab9 Promoter Activators; AID 485297, 2010; Huh7 Rab9 promoter-luciferase reporter, luminescence, 24 h; Potency, µM (highest dose often 9.22 µM), most hits filed as activators; 320,000 compounds, 2.8% hits; further: nearly all actives have a fitted effect of over 60% in size
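Luciferase signal after 10 min detection reagent at ambient indicates Rab9 promoter upregulation; stably transfected Huh7 cells were treated 24 h with compound in DMSO at 37 °C, 5% CO2.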
Numbers stand for hits; n = inactive; u = inconclusive; x = no result shown; [ ] = remark or other dose. A selection: hits, their analogues and other compounds. The true share with any hit is near 9.2%. The call rests on the fitted dose curve; in most records, active means well fitted curve in the direction sought with a large enough effect; inconclusive means small, poorly fitted or top-dose-only effect, or another doubt; inactive means no such curve, though single readings can be large; an effect the other way counts as inactive or inconclusive.

SMILES | FLuc counter | ELG1 genotox | ELG1 repair inh | NPC1 prom act | SMN2 splice enh | Rab9 promoter act
O=C(CNC(=O)c1ccc2c(c1)OCCO2)N/N=C/c1ccc(O)cc1O | n | n | n | n | n | n
CS(=O)(=O)N1CCC(C(=O)Nc2cccc(Br)c2)CC1 | n | n | n | n | x | n
CCN(CC)S(=O)(=O)c1ccc2c(c1)N(CC(=O)Nc1cccc(C)c1C)C(=O)C1CCCN21 (stereo not given) | n | x | x | x | x | x
O=C(Nc1nnc(-c2ccc(F)cc2)o1)c1ccc(S(=O)(=O)N2CCOCC2)cc1 | n | n | 7.3µM | n | x | n
COCCCNC(=O)C1CCN(c2cc(C)nc3c(-c4ccc(Cl)cc4)c(C)nn23)CC1 | n | x | x | x | n | x
O=C(c1ccco1)N1CCn2c1nc1ccccc12 | u | u | u | u | 11µM | u
O=C(CSc1nnc(SCc2ccccc2Cl)s1)N/N=C/c1ccc(C(=O)O)cc1 | 3.38µM | n | n | n | x | n
O=C(Nc1nc2ccc(Cl)cc2s1)c1ccco1 | 1.69µM | u | u | 0.631µM | 3.16µM | 1.26µM
COc1ccc(OC)c(Nc2ncnc3c2cnn3-c2ccc(C)cc2)c1 | n | x | x | x | x | x
O=S(=O)(c1cc(Cl)ccc1Cl)N1CC2CCCN2c2ccc(C(F)(F)F)cc21 (stereo not given) | n | n | u | n | n | n
O=C(Nc1ccc2nc(-c3cccnc3)[nH]c2c1)C1CCCCC1 | 12µM | n | n | n | n | n
CCCSc1nnc2c(n1)OC(CC)N(C(C)=O)c1ccccc1-2 (stereo not given) | n | x | x | x | n | x
Oc1oc(C=Nc2ccc(F)cc2F)c2ccccc12 | n | n | n | n | n | n
Cc1cc(C)cc(NC(=O)COC(=O)CCCC2=NS(=O)(=O)c3ccccc3N2)c1 | n | n | n | n | n | n
Cc1ccc(C(=O)Nc2nc(-c3ccccn3)cs2)o1 | 19µM | n | u | n | x | n
CS(=O)(=O)c1ccc2nc(NC(=O)CS(=O)(=O)Cc3ccccc3)sc2c1 | 17µM | n | n | n | n | n
CCCN(CCC)S(=O)(=O)c1cccc(C(=O)N=c2sccn2C)c1 | n | n | u | n | x | x
OCc1cn(-c2ccccc2)nc1-c1cc2ccccc2o1 | 1.7µM | u | u | 2.5µM | 7.9µM | 1.3µM
CCOC(=O)/C(C#N)=C/c1ccc(-c2ccsc2C(=O)OC)o1 | n | n | u | u | n | 2.51µM
CCN(c1cccc(C)c1)S(=O)(=O)c1nnc(NC(=O)c2ccco2)s1 | n | n | n | n | x | n
O=C(NCc1ccccc1)C(=O)Nc1nc(C23CC4CC(CC(C4)C2)C3)cs1 | n | n | u | n | n | n
CC1CCCCN1C(=O)c1cc(-c2ccc3c(c2)OCO3)on1 (stereo not given) | 3.8µM | 12µM | u | 0.63µM | x | 0.89µM
COc1ccc(-n2nnc3c(SCC(=O)Nc4ccc5c(c4)OCCO5)ncnc32)cc1 | 7.57µM | n | n | n | n | n
Cn1ccnc1SCCNC(=O)CCc1nnc(CCc2ccccc2)o1 | n | n | n | n | x | n
Cc1nn(-c2ccccc2)c(N)c1N=Nc1ccc(Cl)cc1 | 8.5µM | u | u | 2.5µM | 22µM | 2µM
SMILES | FLuc counter | ELG1 genotox | ELG1 repair inh | NPC1 prom act | SMN2 splice enh | Rab9 promoter act
CCc1ccc2oc(C(=O)N3CCN(c4ccccc4OC)CC3)cc(=O)c2c1 | u | n | u | n | x | n
O=C(Nc1ccc(F)cc1)c1cn(-c2ccccc2)nc1-c1ccncc1 | n | n | 21µM | n | n | n
COc1ccccc1/C=N/NC(=O)c1cccc(OC(F)(F)C(F)F)c1 | 12µM | n | n | n | n | n
N#CC(c1ccccc1O)N1N=C(c2ccccc2)CC1c1ccccc1 (stereo not given) | 9.5µM | u | u | n | x | u
Cc1cc(C)c(OCC(=O)Nc2ccc3c(c2)OCO3)cc1C | n | u | u | n | x | n
Cc1cc(C)n(-c2nc(C(=O)O)cs2)n1 | n | n | n | n | n | n
O=C(OCc1nc2ccccc2s1)c1cccs1 | 2.69µM | x | x | x | u | x
COc1ccc(-n2ncc3c(N4CCN(c5cccc(C)c5)C(C)C4)ncnc32)cc1 (stereo not given) | n | x | x | x | x | x
CC(=O)N1c2ccc(S(=O)(=O)N3CCC(C(=O)N4CC(C)CC(C)C4)CC3)cc2CC1C (stereo not given) | n | n[9.26 µM] | n | n | x | n
FCCCOc1ccc(CN2CCN(c3ccccc3F)CC2)cc1 | n | n | n | n | n | n
COC(=O)c1ccccc1NC(=S)N(Cc1ccc2c(c1)OCO2)Cc1cc2cc(OC)ccc2[nH]c1=O | n | n | 10.3µM | n | n | n
COc1cccc2[nH]c(C(=O)NC(C)c3ccccc3)cc12 (stereo not given) | n | n | n | n | x | n
CNc1ccc(Br)cc(C(=O)/C=C/c2ccc(OC)cc2OC)c1=O | 12µM | n | u | n | n | n
COc1cccc(C(=O)Nc2ccc(N(C)C)cc2)c1OC | 5.4µM | u | u | 2.8µM | 11µM | 1.4µM
CC[C@]12CCCN3CCc4c(n(c5ccccc45)C(=O)C1)[C@@H]32 | n | n | n | n | x | n
Cc1cccc(-c2cc(NC(=O)COc3ccccc3F)n(-c3ccccc3)n2)c1 | n | x | x | x | x | x
Cc1noc2ncnc(N3CCN(c4ccccc4F)CC3)c12 | n | x | x | x | x | x
CCc1ccc(S(=O)(=O)c2nnn3c2nc(Nc2cc(OC)cc(OC)c2)c2cc(Cl)ccc23)cc1 | n | x | x | x | n | x
Cc1cc(O)c(NC(=O)c2ccc(Br)o2)cc1C | u | u | u | n | 14µM | n
O=C(Nc1ccccc1OC(F)F)c1cc2c(s1)CCC2 | 21µM | n | u | n | n | n
CC(C)c1ccc(C2NC(=O)c3ccccc3O2)cc1 (stereo not given) | 9.5µM | u | n | n | x | n
CCOc1ccc(N2CC(C(=O)NCCc3c[nH]c4ccc(C)cc34)CC2=O)cc1 (stereo not given) | n | n | n | n | x | n
O=C(NNc1nc2cc3c(cc2s1)OCO3)c1ccccc1 | u | n | u | n | n | n
CCN1C/C(=C/c2cccc([N+](=O)[O-])c2)C(=O)/C(=C/c2cccc([N+](=O)[O-])c2)C1 | n | n | 2.6µM | n | n | n
CS(=O)(=O)c1ccc2nc(NC(=O)c3ccc(Cn4cc(Br)cn4)o3)sc2c1 | 4.8µM | n | n | u | x | n
CCC(NC(=O)c1cc(COc2ccc(F)cc2Cl)on1)c1ccncc1 (stereo not given) | 21.3µM | n | u | n | x | n
CN(C)c1ccc(C(=O)/C=C/c2cccnc2)cc1 | 3µM | n | u | u | x | u
CCOC(=O)c1cccc(NC(=O)c2ccc(-n3cnnn3)cc2)c1 | x | n | n | x | x | x
Cc1noc2ncc(C(=O)c3cc(F)ccc3O)cc12 | n | n | n | n | n | n
